Experiment [1] is described as follows: Quantitative High-Throughput drug screen in 47 multiple myeloma cell lines against the NCATS MIPE library collection: MOLP8_DSMZ cell viability assay (AID 1918977). Note: nearly all actives have a fitted effect of over 45% in size. The method, boiled down: (§1)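 500 cells/well per myeloma line exposed to pinned MIPE 4.0 compounds for 48 h at 37 °C, 5% CO2. Viability read as ATP by CellTiter-Glo luminescence, normalised to DMSO-only (100%) and media-only (0%) wells.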

Experiment [2] can be described thus: Quantitative High-Throughput drug screen in 47 multiple myeloma cell lines against the NCATS MIPE library collection: NCIH929_DSMZ cell viability assay (AID 1918978). Note: nearly all actives have a fitted effect of over 35% in size. Note: potency is the fitted concentration of half-maximal effect. The method, boiled down: as §1
The nature of experiment [3]: Quantitative High-Throughput drug screen in 47 multiple myeloma cell lines against the NCATS MIPE library collection: OCIMY1_PLB cell viability assay (AID 1918979). Note: series mostly up to about 46 µM; nearly all actives have a fitted effect of over 35% in size. Summed up:
as §1

The nature of experiment [4]: Quantitative High-Throughput drug screen in 47 multiple myeloma cell lines against the NCATS MIPE library collection: MM1R_ATCC cell viability assay (AID 1918981). Note: nearly all actives have a fitted effect of over 35% in size. The method, boiled down: as §1
Experiment [5] can be described thus: Quantitative High-Throughput drug screen in 47 multiple myeloma cell lines against the NCATS MIPE library collection: LP1_DSMZ cell viability assay (AID 1918982). Note: nearly all actives have a fitted effect of over 35% in size. Note: potency is the fitted concentration of half-maximal effect. The method, boiled down:
as §1

The nature of experiment [6]: Quantitative High-Throughput drug screen in 47 multiple myeloma cell lines against the NCATS MIPE library collection: KMS28PE_JCRB cell viability assay (AID 1918983). Note: nearly all actives have a fitted effect of over 35% in size. Note: potency is the fitted concentration of half-maximal effect. Summed up:
as §1

Experiment [7] in a line: Quantitative High-Throughput drug screen in 47 multiple myeloma cell lines against the NCATS MIPE library collection: OCIMY7_PLB cell viability assay (AID 1918987). Note: nearly all actives have a fitted effect of over 65% in size. Note: potency is the fitted concentration of half-maximal effect. The method, boiled down:
as §1

A short description of experiment [8]: Quantitative High-Throughput drug screen in 47 multiple myeloma cell lines against the NCATS MIPE library collection: OPM1_PLB cell viability assay (AID 1918989). Note: nearly all actives have a fitted effect of over 40% in size. Note: potency is the fitted concentration of half-maximal effect. Summed up:
as §1

The nature of experiment [9]: Quantitative High-Throughput drug screen in 47 multiple myeloma cell lines against the NCATS MIPE library collection: KMS12PE_JCRB cell viability assay (AID 1918972). Note: potency is the fitted concentration of half-maximal effect; nearly all actives have a fitted effect of over 30% in size. The method, boiled down: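 Myeloma cell lines, 500 cells per well, exposed to MIPE 4.0 library compounds for 48 h at 37C, 5% CO2. Viability from ATP by CellTiter-Glo luminescence; normalised to DMSO (100%) and media-only (0%) wells.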

Experiment [10] can be described thus: Quantitative High-Throughput drug screen in 47 multiple myeloma cell lines against the NCATS MIPE library collection: KMS20_JCRB cell viability assay (AID 1918973). Note: potency is the fitted concentration of half-maximal effect; nearly all actives have a fitted effect of over 45% in size. The method, boiled down: (§2)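 CellTiter-Glo ATP luminescence gave viability after 48 h compound treatment at 37C of 500 multiple myeloma cells per well. Normalisation used DMSO-only wells as 100% and media-only wells as 0% viability; primary qHTS of approved and investigational drugs.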

Experiment [11] is described as follows: Quantitative High-Throughput drug screen in 47 multiple myeloma cell lines against the NCATS MIPE library collection: KMS21BM_JCRB cell viability assay (AID 1918974). Note: potency is the fitted concentration of half-maximal effect. The settings on record: ATP luminescence, 48 h; viability: at 45.8 µM unless noted. Summed up: as §2
The nature of experiment [12]: Quantitative High-Throughput drug screen in 47 multiple myeloma cell lines against the NCATS MIPE library collection: MM1S_ATCC cell viability assay (AID 1918980). Note: potency is the fitted concentration of half-maximal effect; nearly all actives have a fitted effect of over 45% in size. Summed up:
as §1

Experiment [13] is described as follows: Quantitative High-Throughput drug screen in 47 multiple myeloma cell lines against the NCATS MIPE library collection: L363_DSMZ cell viability assay (AID 1918984). Note: potency is the fitted concentration of half-maximal effect; nearly all actives have a fitted effect of over 40% in size. The method, boiled down:
as §1

Experiment [14] can be described thus: Quantitative High-Throughput drug screen in 47 multiple myeloma cell lines against the NCATS MIPE library collection: OCIMY5_PLB cell viability assay (AID 1918988). Note: potency is the fitted concentration of half-maximal effect; nearly all actives have a fitted effect of over 65% in size. Summed up: as §1
Experiment [15] in a line: Quantitative High-Throughput drug screen in 47 multiple myeloma cell lines against the NCATS MIPE library collection: KMS26_JCRB cell viability assay (AID 1918975). Note: potency is the fitted concentration of half-maximal effect; nearly all actives have a fitted effect of over 45% in size. Summed up:
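Viability readout: CellTiter-Glo luminescence following 5 min room-temperature incubation with reagent. Prior exposure: 48 h, 37C, humidified 5% CO2, 500 cells per well.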

Inconclusive results are not listed. Activity calls are given as the source filed them. Calls come from the whole dose curve; as a rule, active = well fitted curve in the direction sought with a large enough effect; inconclusive = small, poorly fitted or top-dose-only effect, or another doubt; inactive = no such curve, though single readings can be large; an effect the other way counts as inactive or inconclusive.

For the compound `Clc1ccc2nsnc2c1NC1=NCCN1`, the Potency result in [1], in experiment [2], in experiment [3], in [4], in experiment [5] and in [6] was “inactive” in each case. The Potency result in [7] and in [8] was “inactive” in each case.
On to `OCCN1CCN(CCCN2c3ccccc3Sc3ccc(C(F)(F)F)cc32)CC1`, for which the Potency in experiment [9] was 9.35 µM (active); in experiment [10], 16.6 µM (active); in experiment [11] it was 14.8 µM (active); in experiment [2] it was 20.9 µM (active); in experiment [12], 2.96 µM (active); in experiment [5] it was 18.7 µM (active). The Potency is 18.7 µM (active) in experiment [6], 7.43 µM (active) in experiment [13], 20.9 µM (active) in experiment [14] and 20.9 µM (active) in [8].
As to `C[C@H]1c2cccc(O)c2C(O)=C2C(=O)[C@]3(O)C(O)=C(C(N)=O)C(=O)[C@@H](N(C)C)[C@@H]3[C@@H](O)[C@@H]21`, the Potency is 29.6 µM (active) in experiment [9]; 23.5 µM (active) in experiment [15]; 18.7 µM (active) in experiment [2]; 11.8 µM (active) in experiment [7]; 23.5 µM (active) in experiment [14]. Besides, the Potency result in experiment [5] was “inactive”.

Values taken from PubChem BioAssay (NCATS).
